Reference: PubChem BioAssay (Tox21)
Values joined by “and” are separate entries in the source; they are usually repeats but may differ in a detail not shown here. Identical values can stand only once. Inconclusive results are not listed. Where a structure was tested more than once in an assay, its records may differ in their call. Active and inactive are the calls of the source. Unless noted, calls come from the whole dose curve; as a rule, active = well fitted curve in the direction sought with a large enough effect in the repeat runs; inconclusive = weak or mixed curves; inactive = no such curve, though single readings can be large; an effect the other way counts as inactive or inconclusive.

How the values were obtained:
[1] = qHTS assay to identify small molecule agonists of the hypoxia (HIF-1) signaling pathway - cell viability counter screen (AID 1224844; calls by dose curve; note: nearly all actives have a fitted effect of over 50% in size; note: potency is the fitted concentration of half-maximal effect)
Summary of the method: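 ME-180 HRE-bla cells, 2,000/well, 0.5% dialyzed FBS; 5 hr settle, 17 hr compound at 37C/5% CO2; CCF4-AM reporter read first, then CellTiter-Glo luminescence after 30 min RT.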

[2] = qHTS assay to identify small molecule agonists of H2AX (AID 1224845; active = well fitted activation curve with a large enough effect in the signal ratio in the repeat runs, not every such curve was filed as active; the % refers to the signal ratio; note: potency is the fitted concentration of half-maximal effect)
Summary of the method: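 Phospho-H2AX Ser139 measured by HTRF (ex 320 nm; em 665 and 620 nm) after 24 hr antibody incubation. Compounds, 15 concentrations, 0.76% DMSO, were applied to CHO-K1 cells for 3hr at 37C before lysis.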

[3] = qHTS assay to identify small molecule agonists of H2AX - cell viability counter screen (AID 1224847; calls by dose curve; note: nearly all actives have a fitted effect of over 30% in size; note: potency is the fitted concentration of half-maximal effect)
Summary of the method: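 Compounds tested at 15 concentrations were incubated 3 hr at 37C with wild-type CHO-K1 cells; cellular ATP-based luminescence (CellTiter-Glo) indicated viability.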

[4] = qHTS assay to identify small molecule antagonists of the estrogen related receptor (ERR) signaling pathway from Tox21 library (AID 1224848); note: potency is the fitted concentration of half-maximal effect; nearly all actives have a fitted effect of over 50% in size
Summary of the method: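 Reading was by luminescence 30 min after ONE-Glo addition. Before that, ERR cells at 2,000 per well had rested 6 h at 37 C/5% CO2 and then received pin-tooled compounds in DMSO for 18 h at 37 C.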

[5] = qHTS assay to identify small molecule agonists of the estrogen related receptor (ERR) signaling pathway from Tox21 library (AID 1224849; calls by dose curve; note: % is set by controls: 0 for no effect and ±100 for the full control effect; nearly all actives have a fitted effect of over 15% in size); details: ERR reporter cell line, ONE-Glo luciferase, 18 h
Summary of the method: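 ERR cells, 6 h pre-incubation 37 C/5% CO2; cpd in DMSO pinned; 18 h 37 C; ONE-Glo added, 30 min RT; luminescence read. Agonist mode, qHTS.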

[6] = qHTS RealTime-Glo MT Cell Viability Assay in HepG2 cells - 24 hour (AID 1224867); note: nearly all actives have a fitted effect of over 50% in size; note: potency is the fitted concentration of half-maximal effect
Summary of the method: (§1)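 qHTS, HepG2, 600 cells/well, RealTime-Glo (NanoLuc + prosubstrate) added with cells; 5 h preincubation; DMSO compound addition; 37 C; luminescence at 0/8/16/24/32/40 h.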

[7] = A CellTox Green Cytotoxicity Assay to monitor cytotoxicity in HEK293 cells - 0 hour (AID 1224869); note: % is set by controls: 0 for no effect and ±100 for the full control effect; nearly all actives have a fitted effect of over 50% in size
Summary of the method: (§2)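 Nonlytic real-time cytotoxicity: HEK293 + CellTox Green reagent plated, 5 h preincubation, pintool compound addition (23 nL in DMSO), 37 C for 40 h, fluorescence measured at successive time points.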

[8] = qHTS RealTime-Glo MT Cell Viability Assay in HepG2 cells - 40 hour (AID 1224870); note: nearly all actives have a fitted effect of over 50% in size; note: potency is the fitted concentration of half-maximal effect
Summary of the method: (§3)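 Real-time viability: cells seeded at 600 per well together with NanoLuc and cell-permeant prosubstrate, compounds added after 5 h incubation. Luminescence tracked at 0, 8, 16, 24, 32 and 40 h of exposure.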

[9] = A CellTox Green Cytotoxicity Assay to monitor cytotoxicity in HEK293 cells - 40 hour (AID 1224871); note: nearly all actives have a fitted effect of over 45% in size; note: potency is the fitted concentration of half-maximal effect
Summary of the method: as §2

[10] = qHTS RealTime-Glo MT Cell Viability Assay in HepG2 cells - 8 hour (AID 1224873); note: nearly all actives have a fitted effect of over 55% in size; note: potency is the fitted concentration of half-maximal effect
Summary of the method: as §3

[11] = A CellTox Green Cytotoxicity Assay to monitor cytotoxicity in HEK293 cells - 24 hour (AID 1224875); note: nearly all actives have a fitted effect of over 45% in size; note: potency is the fitted concentration of half-maximal effect; for activity change: % is set by controls: 0 for no effect and ±100 for the full control effect
Summary of the method: as §2

[12] = qHTS RealTime-Glo MT Cell Viability Assay in HepG2 cells - 32 hour (AID 1224877); note: nearly all actives have a fitted effect of over 55% in size; note: potency is the fitted concentration of half-maximal effect
Summary of the method: as §1

[13] = A CellTox Green Cytotoxicity Assay to monitor cytotoxicity in HepG2 cells - 24 hour (AID 1224878); note: nearly all actives have a fitted effect of over 45% in size; note: potency is the fitted concentration of half-maximal effect; for Cytotoxicity: % is set by controls: 0 for no effect and ±100 for the full control effect
Summary of the method: (§4)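 Read-out is fluorescence of a cyanine dye excluded from live cells that stains DNA of dead HepG2 cells, with signal proportional to cytotoxicity. Plates were read at 0, 8, 16, 24, 32 and 40 h after compound addition.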

[14] = qHTS RealTime-Glo MT Cell Viability Assay in HEK293 cells - 0 hour (AID 1224880); note: top concentration of the series differs between compounds; % is set by controls: 0 for no effect and ±100 for the full control effect; nearly all actives have a fitted effect of over 45% in size
Summary of the method: (§5)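 Cells were seeded together with NanoLuc luciferase and a prosubstrate that viable cells reduce to a luciferase substrate. After a 5 h incubation at 37 C/5% CO2, compounds were added and luminescence was measured repeatedly during 40 h of treatment.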

[15] = qHTS RealTime-Glo MT Cell Viability Assay in HEK293 cells - 32 hour (AID 1224868); note: nearly all actives have a fitted effect of over 50% in size; note: potency is the fitted concentration of half-maximal effect
Summary of the method: (§6)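 Assay medium contained NanoLuc luciferase plus cell-permeant prosubstrate, added with HEK293 cells at 600 cells/well. After 5 h at 37 C/5% CO2 compounds were added; plates stayed at 37 C for 40 h with serial luminescence reads.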

[16] = qHTS RealTime-Glo MT Cell Viability Assay in HEK293 cells - 16 hour (AID 1224872); note: nearly all actives have a fitted effect of over 50% in size; note: potency is the fitted concentration of half-maximal effect
Summary of the method: as §6

[17] = qHTS RealTime-Glo MT Cell Viability Assay in HEK293 cells - 40 hour (AID 1224874); details: RealTime-Glo luminescence; max response: stronger effect = lower value; note: nearly all actives have a fitted effect of over 50% in size; note: potency is the fitted concentration of half-maximal effect; for max response: % is set by controls: 0 for no effect and ±100 for the full control effect
Summary of the method: as §5

[18] = A CellTox Green Cytotoxicity Assay to monitor cytotoxicity in HepG2 cells - 40 hour (AID 1224879); note: nearly all actives have a fitted effect of over 40% in size; note: potency is the fitted concentration of half-maximal effect
Summary of the method: as §4

[19] = A CellTox Green Cytotoxicity Assay to monitor cytotoxicity in HepG2 cells - 16 hour (AID 1224876); note: nearly all actives have a fitted effect of over 45% in size; note: potency is the fitted concentration of half-maximal effect
Summary of the method: as §4

[20] = at 92.4 µM (top of the series) unless noted

Oc1cc(Cl)c(Cl)c(Cl)c1
inactive: Potency [1] | Potency [2] | activity change, positive = activation [5, 20] -65.2% | Potency [6] | Potency [7] | Potency [8] | Potency [10] | Potency [11] | Potency [12] | Potency [13] | Potency [14]
active: Potency [3] 42.7 µM | Potency [4] 29.1 µM | Potency [9] 13.1 µM

COC12CC[C@@]3(C[C@@H]1C(C)(O)C(C)(C)C)[C@H]1Cc4ccc(O)c5c4[C@@]3(CCN1CC1CC1)[C@H]2O5 (stereo partly specified)
active: Potency [1] 34.4 µM | Potency [2] 56.3 µM | Potency [3] 28.2 µM | Potency [4] 27.1 µM | Potency [6] 43.4 µM | Potency [15] 24.4 µM | Potency [8] 48.6 µM | Potency [9] 24.4 µM | Potency [16] 24.4 µM | Potency [10] 43.4 µM | Potency [17] 24.4 µM | Potency [11] 38.6 µM | Potency [12] 48.6 µM | Potency [18] 24.4 µM
inactive: activity change, positive = activation [5, 20] -68% | Potency [7] | Potency [14]

c1ccc2c(c1)[nH]c1cnccc12
inactive: Potency [1] | Potency [2] | Potency [3] | Potency [6] | Potency [15] | Potency [7] | Potency [9] | Potency [16] | max response [17] 0.679% | Potency [11] | Potency [19] | Potency [12] | Potency [18]

CCCCCCCCCCCCCCC(Br)C(=O)O (stereo unspecified)
active: Potency [1] 49 µM | Potency [18] 17.4 µM
inactive: Potency [2] | Potency [3] | Potency [6] | Potency [15] | Potency [8] | Potency [9] | Potency [16] | max response [17] -7.18% | Potency [11] | Potency [19] | Potency [12] | Potency [14]

Clc1ccc(C(c2ccc(Cl)cc2)C(Cl)(Cl)Cl)cc1
active: Potency [1] 24.7 µM | Potency [2] 0.161 µM | Potency [3] 101 µM and 89.8 µM | Potency [4] 54.9 µM and 61.1 µM | Potency [15] 39.2 µM | Potency [16] 39.2 µM | Potency [17] 39.2 µM
inactive and 54.9 µM (active): Potency [18]
55.3 µM (active) and inactive: Potency [9]
inactive: activity change, positive = activation ([5]; at 42.5 µM (top of the series)) -17.1% | activity change, positive = activation ([5]; at 92.4 µM (top of the series)) -47.6% and -41.9% | Potency [6] | Potency [7] | Potency [8] | Potency [10] | Potency [19] | Potency [12] | Potency [13] | Potency [14]

CC1CCC(C(C)C)C(OC(=O)c2ccccc2N)C1 (stereo unspecified)
inactive: activity change, positive = activation [5, 20] -55.4% | Potency [6] | Potency [7] | Potency [8] | Potency [10] | Potency [19] | Potency [12] | Potency [14]
active: Potency [1] 38.4 µM | Potency [2] 88.5 µM | Potency [3] 88.5 µM | Potency [4] 53.7 µM | Potency [15] 38.4 µM | Potency [9] 27.2 µM | Potency [16] 34.2 µM | Potency [17] 34.2 µM

C[C@@H]1CC[C@@]2(OC1)O[C@H]1[C@@H](O)[C@H]3[C@@H]4CC[C@H]5C[C@@H](O[C@@H]6O[C@H](CO)[C@H](O[C@@H]7O[C@H](CO)[C@@H](O)[C@H](O[C@@H]8OC[C@@H](O)[C@H](O)[C@H]8O)[C@H]7O[C@@H]7O[C@H](CO)[C@@H](O)[C@H](O[C@@H]8O[C@H](CO)[C@@H](O)[C@H](O)[C@H]8O)[C@H]7O)[C@H](O)[C@H]6O)[C@H](O)C[C@]5(C)[C@H]4CC[C@]3(C)[C@H]1[C@@H]2C
active: Potency [1] 11.6 µM | Potency [3] 10.7 µM | Potency [4] 23 µM | Potency [6] 20.7 µM | Potency [15] 11.6 µM | Potency [8] 26.1 µM | Potency [9] 3.68 µM | Potency [16] 9.25 µM | Potency [10] 16.4 µM | Potency [17] 11.6 µM | Potency [11] 1.31 µM | Potency [19] 13.1 µM | Potency [12] 23.2 µM | Potency [13] 11.6 µM | Potency [18] 11.6 µM
inactive: Potency [2] | activity change, positive = activation [5, 20] -74.6% | Potency [7]
